ELG1 genotoxic – inducers of genotoxicity in HEK293T ELG1-luciferase cells; HEK293T ELG1-luciferase reporter, luminescence, 16 h; Potency, µM (doses to about 46 µM), inactives show top-dose activity change, positive = activation, hits mostly activators; 330,000 compounds, 1.3% hits; AID 504466; further: % of control where 0% means no effect; nearly all actives have a fitted effect of over 60% in size
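Quantitative HTS format in 1536-well plates. HEK293T ELG1-luciferase reporter cells receive test compound and are incubated 16 hr at 37 °C, 5% CO2; ONE-Glo added, 30 min room temperature, then luminescence read.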
FLuc counter – counter-screen for miR-21 project: firefly luciferase inhibitors or activators | P08659 | purified FLuc, Km substrates, luminescence inhibition | Potency, µM (doses to about 57.5 µM), for the others: at the highest dose activity change, negative = inhibition, usual class: inhibitors | 360,000 compounds, 6.9% hits;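 further: plate controls were vehicle for no effect and reference inhibitor for full effect; nearly all actives have a fitted effect of over 55% in size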
Target sequence (P08659 whole entry, looked up): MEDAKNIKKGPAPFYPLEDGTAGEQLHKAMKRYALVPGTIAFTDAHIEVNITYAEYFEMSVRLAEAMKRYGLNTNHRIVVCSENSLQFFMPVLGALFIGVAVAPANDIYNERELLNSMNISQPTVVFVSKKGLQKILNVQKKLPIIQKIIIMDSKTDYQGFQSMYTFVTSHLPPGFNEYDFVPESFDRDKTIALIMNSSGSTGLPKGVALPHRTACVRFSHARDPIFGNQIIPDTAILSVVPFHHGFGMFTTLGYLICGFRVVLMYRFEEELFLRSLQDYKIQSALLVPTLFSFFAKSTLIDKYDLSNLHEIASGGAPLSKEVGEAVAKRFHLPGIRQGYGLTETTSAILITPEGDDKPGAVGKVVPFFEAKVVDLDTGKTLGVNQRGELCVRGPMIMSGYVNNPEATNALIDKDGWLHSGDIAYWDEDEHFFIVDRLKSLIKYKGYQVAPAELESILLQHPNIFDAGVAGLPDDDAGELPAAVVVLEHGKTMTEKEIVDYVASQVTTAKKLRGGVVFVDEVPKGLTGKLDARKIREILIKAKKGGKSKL
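Purified P. pyralis luciferase (10nM final) with 10uM D-luciferin and 10uM ATP (Km levels) in 50mM Tris acetate pH 7.5, 10mM Mg acetate, 0.01% Tween-20, 0.05% BSA; qHTS 6-point titration, ~60 µM downward; luminescence read.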
Rab9 prom act – activates the Rab9 promoter | Huh7 Rab9 promoter-luciferase reporter, luminescence, 24 h | Potency, µM (top dose mostly 9.22 µM), for inactives: top-dose activation, negative = inhibition, actives largely listed as activators | 320,000 compounds, 2.8% hits; further: % of control where 0% means no effect; nearly all actives have a fitted effect of over 60% in size
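Huh7 reporter line, Rab9 promoter upstream of luciferase. Compound exposure 24 h at 37 °C in reduced-serum medium with 10% FBS. Read-out: luminescence.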
ELG1 DNA repair – inhibitors of ELG1-dependent DNA repair in HEK293T cells | AID 504467 | Potency, µM (series often up to 46.1 µM), inactives show at the top dose activity change, negative = inhibition, hits mostly inhibitors | 330,000 compounds, 2.3% hits | HEK293T ELG1-luciferase reporter, luminescence, 16 h; DNA damage induced by 5-fluorouridine; further: on the % scale 0 is the no-effect control and ±100 the full control effect; nearly all actives have a fitted effect of over 55% in size
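Luminescence from the luciferase reporter, measured 30 min after ONE-Glo reagent at room temperature, was the read-out. Beforehand, 2,000 cells per well were exposed for 16 hr at 37 °C to 5-fluorouridine together with compound or vehicle.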
SMN2 splice enh – SMN2 splice variant enhancement. AID 1458. HEK293 SMN2-luciferase splicing reporter, luminescence, 30-36 h. 210,000 compounds, 2.8% hits. Potency, µM (top dose mostly 46.1 µM), without a hit: at the highest dose activity change, positive = activation, hits mostly activators; further: % of control where 0% means no effect; nearly all actives have a fitted effect of over 55% in size
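HEK293 cells carry an SMN2 […]–luciferase reporter in which exon 7 inclusion puts luciferase in frame. Cells were plated 10-12 h before compound addition, then incubated 30-36 h at 37C. ONE-Glo luminescence was read; sodium butyrate at 4.5 mM final served as control.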
NPC1 prom act – activates the NPC1 promoter | Huh7 NPC1 promoter luciferase reporter, 24 h | 320,000 compounds, 2.4% hits | AID 485313 | Potency, µM (doses to about 9.22 µM), without a hit: top-dose activation, most hits filed as activators; further: % of control where 0% means no effect; nearly all actives have a fitted effect of over 60% in size
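Luminescence from an NPC1 promoter-driven luciferase reporter in stably transfected Huh7 cells was measured after 24 h compound treatment at 37 °C, followed by 10 min ambient incubation with luciferase detection reagent.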
An asterisk follows results filed as active; ? = inconclusive; · = not tested or not shown; [ ] = remark or other dose. In the library only some 9.4% were active in any assay of this set; here they are far more common. The call rests on the fitted dose curve; in most records, active means well fitted curve in the direction sought with a large enough effect; inconclusive means small, poorly fitted or top-dose-only effect, or another doubt; inactive means no such curve, though single readings can be large; an effect the other way counts as inactive or inconclusive. Potency means the concentration at half of the fitted maximal effect.

SMILES	ELG1 genotoxic	FLuc counter	Rab9 prom act	ELG1 DNA repair	SMN2 splice enh	NPC1 prom act
COCCn1c(SC)nnc1-c1c[nH]c2ccccc12	11.4%	-8.1%	-5.1%	14.7%	-1.3%	2.2%
CC(C)(C)C(=O)COC(=O)c1ccccc1O	-0.2%	-17.2%	-3.9%	10.5%	-12.4%	0.4%
Cc1nonc1C(=O)N/N=C/c1ccc(O)c(O)c1	3.1%	?	-14.3%	10.9%	-10.7%	-9.1%
CN(C)/C=C(/C#N)C(=O)c1cccc(Oc2ccc(C(C)(C)C)cc2)c1	-1.2%	15.1µM*	-3.0%	?	-22.9%	-0.1%
N#C/C(C(=O)N1CCCCC1)=C1\Nc2ccccc2S1	?	10.7µM*	2.82µM*	?	17.8µM*	?
COc1ccc(-c2cc3ccc(O)c(CN4CCCC4)c3oc2=O)cc1OC	·	15.1µM*	·	·	·	·
CNC1=C(N(C(C)=O)c2ccc(Br)cc2)C(=O)c2ccccc2C1=O	-12.7%	-6.5%	-39.1%	3.66µM*	-83.9%	-34.7%
CCN(CC)S(=O)(=O)c1cccc(-c2nnc(SCc3ncc(-c4ccccc4)o3)n2C)c1	-8.8%	0.8%	-0.3%	20.6µM*	-20.4%	-1.1%
COCc1cc(=O)n2c([nH]c3ccccc32)c1C#N	18.8%	19µM*	8.1%	?	?	-0.6%
O=C(CCc1nc2ccccc2c(=O)[nH]1)Nc1ccc(F)cc1	4.4%	-17.1%	-9.0%	?	?	2.0%
CC(=O)Nc1ccc(N2C(=O)c3cccc4c(O)ccc(c34)C2=O)cc1	-0.5%	?	1.2%	3.3%	·	-0.3%
CCC(=O)Nc1ccc(-c2csc(C)n2)cc1	?	23.9µM*	?	?	?	?
CCC(NC(=O)c1cc(COc2ccc(OC)cc2Cl)on1)c1ccncc1 (stereo not drawn)	15.8%	12µM*	?	?	·	24.7%
CCC(=O)N1c2ccccc2CC1C(=O)NCc1cc(Br)ccc1OC (stereo not drawn)	·	-1.1%	·	·	·	·
CC(C)Sc1nnc(NC(=O)c2ccco2)s1	?	16.9µM*	?	?	·	?
Cc1cc(N/N=C/c2ccccc2F)nc(NCc2ccccc2)n1	-6.3%	15.1µM*	1.4%	0.0%	·	-1.3%
O=C(NCc1cccs1)c1ccc2c(c1)N(Cc1ccccc1Cl)C(=O)c1ccccc1S2	·	0.9%	·	·	·	·
Cc1cc(C)cc([N+](=O)[O-])c1	·	·	·	·	-1.5%	·
O=C(CSc1nnc(NC(=O)c2ccco2)s1)Nc1ccccc1F	4.2%	15.1µM*	-0.1%	7.4%	9.7%	-1.6%
CCOC(=O)c1[nH]c(C)c(CCC(=O)Nc2ccccc2OCC)c1C	·	-7.7%	·	·	·	·
S=C(NCCc1ccccc1)Nc1ccc(Br)cc1	14.0%	19µM*	?	?	20µM*	20.5%
CN1/C(=C\C(=O)c2cccnc2)C(C)(C)c2ccccc21	-3.7%	-4.1%	8.2%	-0.1%	10.6%	2.7%
Cc1c(NC(=O)c2cccs2)cccc1-c1nc2ccccc2s1	-2.8%	4.26µM*	17.9%	1.1%	-6.9%	7.6%
Clc1ccc(-c2nc(Cc3ccccc3)no2)cc1	20.6µM*	12µM*	?	?	0.2%	?
O=C(Cc1ccc(Br)cc1)Nc1ncc([N+](=O)[O-])s1	-2.8%	?	?	-5.1%	·	?
Cc1cccc2nc(-c3cccnc3)c(NCCC(C)C)n12	-1.2%	-16.5%	-0.4%	4.9%	-13.2%	-5.6%
Cc1cnc(NC(=O)NCC2CCCC(CNC(=O)Nc3ncc(C)s3)C2)s1 (stereo not drawn)	-22.1%	-18.9%	-1.1%	20.6µM*	·	-2.4%
